From PubChem BioAssay (NCATS)
Inconclusive results are not listed. Values without a mark were called inactive. Active and inactive are the calls of the source. Calls come from the whole dose curve; as a rule, active = well fitted curve in the direction sought with a large enough effect; inconclusive = small, poorly fitted or top-dose-only effect, or another doubt; inactive = no such curve, though single readings can be large; an effect the other way counts as inactive or inconclusive.

test: qHTS of pediatric cancer cell lines to identify multiple opportunities for drug repurposing: Primary screen for control Hh wild type fibroblast cells (AID 1347106); conditions: Hh wild-type fibroblast viability, CellTiter-Glo luminescence, 48 h; series mostly up to 46 µM; activity change, negative = cytotoxic: at the top concentration;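 note: % is set by controls: 0 for no effect and ±100 for the full control effect; a drop in luminescence marks cytotoxicity and a rise apparent proliferation; nearly all actives have a fitted effect of over 55% in size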
How it was run: (§1)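 Viability after 48 h compound treatment at 37C, 500-1,000 cells/well, read as ATP luminescence with CellTiter-Glo. Primary screens used 11-point (MIPE, 0.78 nM-46 µM) or 8-point (NPC, 0.59 nM-46 µM) final concentrations; follow-up screens used 11-point dilutions.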

Compound | activity change, negative = cytotoxic
COc1cc2c(cc1OC)C(=O)CC2 | 8.24%
CC(=O)c1ccc(O)c(C(N)=O)c1 | 6.14%
CCN(CC)CCN | -3.94%
CCN(CC)CC(=O)Nc1c(C)cccc1C(=O)OC | -7.09%
Nc1cccc2c(N)cccc12 | -12.4% [at 92.7 µM]
O=C(O)CCCC[C@@H]1SC[C@@H]2NC(=O)N[C@@H]21 | 4.81%
CN(C)CCOC(c1ccccc1)c1ccc(Br)cc1 (stereo not drawn) | -3.63%
O=C(O)C(=O)Nc1cccc(-c2nn[nH]n2)c1 | 8.9%
C1=CC2C3C=CC(C3)C2C1 (stereo not drawn) | 1.83% [at 92.7 µM]
Nc1ccc(O)cc1 | 13.6%
CCOC(=O)C(=O)c1csc(NC=O)n1 | 1.28%

test: qHTS of pediatric cancer cell lines to identify multiple opportunities for drug repurposing: Primary screen for Rh30 cells (AID 1347107); conditions: Rh30 rhabdomyosarcoma viability, CellTiter-Glo luminescence, 48 h; series mostly up to 46 µM; activity change, negative = cytotoxic: at the top concentration; note: nearly all actives have a fitted effect of over 75% in size; note: potency is the fitted concentration of half-maximal effect; for activity change, negative = cytotoxic: % is set by controls: 0 for no effect and ±100 for the full control effect
How it was run: as §1

Compound | activity change, negative = cytotoxic | Potency
CN(C)CCOC1=Cc2ccccc2Sc2ccc(Cl)cc21 | 6.46% | –
CCCC(=O)O[C@]1(C(=O)CCl)[C@@H](C)C[C@H]2[C@@H]3CCC4=CC(=O)C=C[C@]4(C)[C@@]3(F)C(=O)C[C@@]21C | 0.174% | –
COc1ccc2c(c1)CCCC2=O | 19.1% | –
COC(=O)c1cc(Cl)c(NC(C)=O)cc1OC | 22% | –
CC(=O)/C=C/C=C1/C2CCC(C2)C1(C)C (stereo not drawn) | 4.77% | –
C#Cc1ccc(-c2ccccc2F)cc1 | 31% | –
CC(COc1ccccc1)NN (stereo not drawn) | 22.8% | –
COc1ccc(-n2nc(CCC(=O)N(C)O)cc2-c2ccc(Cl)cc2)cc1 | 7.76% | –
CC[C@@H]([C@H](C)O)n1ncn(-c2ccc(N3CCN(c4ccc(OC[C@@H]5CO[C@@](Cn6cncn6)(c6ccc(F)cc6F)C5)cc4)CC3)cc2)c1=O | -0.806% | –
CCOC(=O)N1CCC(Nc2ccc(Cl)cc2N)CC1 | 17.4% | –
CCCCN(CCN(CCCC)C(=O)N1CCOCC1)C(=O)N1CCOCC1 | -1.17% | –
CCCC(=O)O[C@]1(C(=O)CC)CC[C@H]2[C@@H]3CCC4=CC(=O)CC[C@]4(C)[C@H]3[C@@H](O)C[C@@]21C | -15.3% | –
O=C1NC2CCCCN2C12CCN(CCCN1c3ccccc3CCc3ccc(Cl)cc31)CC2 (stereo not drawn) | 11.8% | –
CC(C)(C)C(=O)OCOC(=O)C1N2C(=O)CC2S(=O)(=O)C1(C)C (stereo not drawn) | 16.6% | –
OC(CCCN1CCCCC1)(c1ccccc1)c1ccccc1 | -11.4% | –
CCCCCCCCCCCC[N+](C)(C)Cc1ccccc1 | – | 18.8 µM (active)
O=C(O)CCC(=O)OC[C@@H](NC(=O)C(Cl)Cl)[C@H](O)c1ccc([N+](=O)[O-])cc1 | 20% | –

Compound | activity change, negative = cytotoxic | Potency
Cc1cc(C(C)(C)C)c(O)c(C(C)(C)C)c1 | 22.6% | –
CC(=O)c1ccc(O)c(C(N)=O)c1 | 27.4% | –
CCN(CC)CCN | 24.9% | –
CCN(CC)CC(=O)Nc1c(C)cccc1C(=O)OC | 11.8% | –
CN1CCCN(C(c2ccccc2)c2ccc(Cl)cc2)CC1 (stereo not drawn) | 9.92% | –
O=C(O)CCCC[C@@H]1SC[C@@H]2NC(=O)N[C@@H]21 | 25.4% | –
CCN(CC)C(=O)C1CN2CCc3cc(OC)c(OC)cc3C2CC1OC(C)=O (stereo not drawn) | 20.4% | –
CCCC(=O)O[C@]1(C(=O)COC(=O)CC)CC[C@H]2[C@@H]3CCC4=CC(=O)CC[C@]4(C)[C@H]3[C@@H](O)C[C@@]21C | 29.4% [at 16.1 µM] | –
CN(C)CCOC(c1ccccc1)c1ccc(Br)cc1 (stereo not drawn) | 14.1% | –
C1=CC2C3C=CC(C3)C2C1 (stereo not drawn) | 23.8% [at 92.7 µM] | –
CN(C(=O)C(Cl)Cl)c1ccc(OC(=O)c2ccco2)cc1 | 16.6% | –
Nc1ccc(O)cc1 | 5.59% | –
CCOC(=O)C(=O)c1csc(NC=O)n1 | 20.8% | –
CCC1=C[C@@H]2CN(C1)Cc1c([nH]c3ccccc13)[C@@](C(=O)OC)(c1cc3c(cc1OC)N(C)[C@H]1[C@@](O)(C(=O)OC)[C@H](OC(C)=O)[C@]4(CC)C=CCN5CC[C@]31[C@@H]54)C2 | 3.72% | –
CC(=O)Oc1ccc(C2(c3ccc(OC(C)=O)cc3)Oc3ccccc3NC2=O)cc1 | 1.31% | –
O=C1Cc2cc(Cl)ccc2N1 | 28.5% | –

test: qHTS of pediatric cancer cell lines to identify multiple opportunities for drug repurposing: Primary screen for Rh41 cells (AID 1347108); conditions: Rh41 rhabdomyosarcoma viability, CellTiter-Glo luminescence, 48 h; series mostly up to 46 µM; activity change, negative = cytotoxic: at the top concentration; note: nearly all actives have a fitted effect of over 70% in size; note: potency is the fitted concentration of half-maximal effect;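 for activity change, negative = cytotoxic: luminescence drop marks cytotoxic hits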
How it was run: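 500-1,000 cells/well; 5 h pre-incubation 37 °C/5% CO2; compound pinned; 48 h; CellTiter-Glo, 15 min RT; luminescence. MIPE 11-pt from 0.78 nM, NPC 8-pt from 0.59 nM final. Bortezomib 2.3 µM final as positive control.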

Compound | activity change, negative = cytotoxic | Potency
CN(C)CCOC1=Cc2ccccc2Sc2ccc(Cl)cc21 | 2.3% | –
COC(=O)c1cc(Cl)c(NC(C)=O)cc1OC | 23.5% | –
CC(=O)/C=C/C=C1/C2CCC(C2)C1(C)C (stereo not drawn) | 13.7% | –
C#Cc1ccc(-c2ccccc2F)cc1 | 28.7% | –
CC(C(O)c1ccccc1)N(C)CCOC(c1ccccc1)c1ccccc1 (stereo not drawn) | 11% | –
CC(COc1ccccc1)NN (stereo not drawn) | 21% | –
CC(C)(C)C(=O)OCOC(=O)C1N2C(=O)CC2S(=O)(=O)C1(C)C (stereo not drawn) | 18.4% | –
CCCCCCCCCCCC[N+](C)(C)Cc1ccccc1 | – | 21.1 µM (active)
Cc1cc(C(C)(C)C)c(O)c(C(C)(C)C)c1 | 21.6% | –
CC(=O)c1ccc(O)c(C(N)=O)c1 | 27.6% | –
CCN(CC)CCN | 20% | –
CCN(CC)CC(=O)Nc1c(C)cccc1C(=O)OC | 5.04% | –
Nc1cccc2c(N)cccc12 | – | 30.6 µM (active)
CN1CCCN(C(c2ccccc2)c2ccc(Cl)cc2)CC1 (stereo not drawn) | 3.42% | –
O=C(O)CCCC[C@@H]1SC[C@@H]2NC(=O)N[C@@H]21 | 14.4% | –
CCN(CC)C(=O)C1CN2CCc3cc(OC)c(OC)cc3C2CC1OC(C)=O (stereo not drawn) | 13.6% | –
CCCC(=O)O[C@]1(C(=O)COC(=O)CC)CC[C@H]2[C@@H]3CCC4=CC(=O)CC[C@]4(C)[C@H]3[C@@H](O)C[C@@]21C | 41.6% [at 16.1 µM] | –
CN(C)CCOC(c1ccccc1)c1ccc(Br)cc1 (stereo not drawn) | 15% | –
O=C(O)C(=O)Nc1cccc(-c2nn[nH]n2)c1 | 27.2% | –
C1=CC2C3C=CC(C3)C2C1 (stereo not drawn) | 44.4% [at 92.7 µM] | –
CN(C(=O)C(Cl)Cl)c1ccc(OC(=O)c2ccco2)cc1 | 15.1% | –
Nc1ccc(O)cc1 | 3.98% | –
CCOC(=O)C(=O)c1csc(NC=O)n1 | 25.9% | –
O=C1Cc2cc(Cl)ccc2N1 | 34.3% | –
